Reference: PubChem BioAssay (Tox21)
Results filed as inconclusive are left out. Activity calls are given as the source filed them. Unless noted, calls follow the shape of the dose curve; as a rule, active = well fitted curve in the direction sought with a large enough effect in the repeat runs; inconclusive = weak or mixed curves; inactive = no such curve, though single readings can be large; an effect the other way counts as inactive or inconclusive.

Columns and labels:
[1] = molecular target: Thyrotropin receptor (Homo sapiens) (UniProt P16473); test: qHTS assay to identify small molecule agonists of the thyroid stimulating hormone receptor (TSHR) signaling pathway (AID 1224843; calls by dose curve; also: nearly all actives have a fitted effect of over 45% in size); conditions: TSHR-HEK293 cells, cAMP HTRF, agonist mode, 30 min; series mostly up to 92.4 µM
Method in brief: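 A cell-based cAMP HTRF format was run in TSHR-transfected HEK293 cells, 800 per well. Treatment: 30 min, room temperature. Detection: 1 h with labelled cAMP and anti-cAMP cryptate. Concentration-response over 15 points, three replicates.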

[2] = qHTS assay to identify small molecule agonists of the hypoxia (HIF-1) signaling pathway - cell viability counter screen (AID 1224844; calls by dose curve; also: nearly all actives have a fitted effect of over 50% in size); conditions: HRE-bla ME-180 viability, CellTiter-Glo luminescence, 17 h; series mostly up to 76.8 µM
Method in brief: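 In this counter screen, HRE-bla ME-180 cell viability after 17 hrs of compound exposure at 37C was read by CellTiter-Glo luminescence, multiplexed with the beta-lactamase reporter measurement.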

[3] = qHTS assay to identify small molecule agonists of the hypoxia (HIF-1) signaling pathway (AID 1224846; active = well fitted activation curve with a large enough effect in the signal ratio in the repeat runs, not every such curve was filed as active; the % refers to the signal ratio); conditions: HRE-bla ME-180 cells, beta-lactamase ratio, 17 h; series mostly up to 76.8 µM
Method in brief: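 ME-180 HRE-bla reporter cells; compounds in DMSO, 17 h at 37C; read-out beta-lactamase via CCF4-AM FRET.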

[4] = qHTS assay to identify small molecule antagonists of the estrogen related receptor (ERR) signaling pathway from Tox21 library (AID 1224848); conditions: ERR reporter cell line, luciferase antagonist mode, 18 h; series mostly up to 92.4 µM; also: nearly all actives have a fitted effect of over 50% in size; also: potency is read from the fitted curve at half-maximal effect
Method in brief: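 ERR cell line, 2,000 cells/well. 6 h settle, then compound (DMSO) added; 18 h at 37 C; ONE-Glo luminescence after 30 min RT.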

[5] = qHTS assay to identify small molecule agonists of the estrogen related receptor (ERR) signaling pathway from Tox21 library (AID 1224849; calls by dose curve; also: nearly all actives have a fitted effect of over 15% in size); conditions: ERR reporter cell line, ONE-Glo luciferase, 18 h; at 92.4 µM (top of the series) unless noted
Method in brief: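 Luciferase activity in ERR pathway reporter cells served as the agonist readout; exposure lasted 18 h at 37 C, with ONE-Glo detection after 30 min at room temperature.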

[6] = qHTS RealTime-Glo MT Cell Viability Assay in HepG2 cells - 24 hour (AID 1224867); conditions: RealTime-Glo luminescence; series mostly up to 76.8 µM; also: nearly all actives have a fitted effect of over 50% in size
Method in brief: (§1)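 Compound treatment began 5 h after plating HepG2 cells (600/well) with NanoLuc luciferase and prosubstrate. Plates stayed at 37 C for 40 h; luminescence was captured at six time points, 0 h through 40 h.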

[7] = qHTS RealTime-Glo MT Cell Viability Assay in HEK293 cells - 32 hour (AID 1224868); conditions: RealTime-Glo luminescence; series mostly up to 76.8 µM; also: nearly all actives have a fitted effect of over 50% in size; also: potency is read from the fitted curve at half-maximal effect
Method in brief: (§2)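 Quantitative high-throughput screen of the Tox21 10K library in HEK293: cells and RealTime-Glo reagents plated together, compound added at 5 h, luminescence monitored through 40 h at 37 C.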

[8] = A CellTox Green Cytotoxicity Assay to monitor cytotoxicity in HEK293 cells - 0 hour (AID 1224869); conditions: CellTox Green fluorescence; series mostly up to 76.8 µM; also: nearly all actives have a fitted effect of over 50% in size
Method in brief: (§3)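 Real-time, in one plate: 600 HEK293 cells/well with dead-cell DNA dye, pinned compound after 5 h, 37 C incubation over 40 h; viable cells give no appreciable fluorescence.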

[9] = qHTS RealTime-Glo MT Cell Viability Assay in HepG2 cells - 40 hour (AID 1224870); conditions: RealTime-Glo luminescence; series mostly up to 76.8 µM; also: nearly all actives have a fitted effect of over 50% in size
Method in brief: (§4)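 Real-time viability: cells seeded at 600 per well together with NanoLuc and cell-permeant prosubstrate, compounds added after 5 h incubation. Luminescence tracked at 0, 8, 16, 24, 32 and 40 h of exposure.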

[10] = A CellTox Green Cytotoxicity Assay to monitor cytotoxicity in HEK293 cells - 40 hour (AID 1224871); conditions: CellTox Green fluorescence; series mostly up to 76.8 µM; also: nearly all actives have a fitted effect of over 45% in size
Method in brief: as §3

[11] = qHTS RealTime-Glo MT Cell Viability Assay in HEK293 cells - 16 hour (AID 1224872); conditions: RealTime-Glo luminescence; series mostly up to 76.8 µM; also: nearly all actives have a fitted effect of over 50% in size; also: potency is read from the fitted curve at half-maximal effect
Method in brief: as §2

[12] = qHTS RealTime-Glo MT Cell Viability Assay in HepG2 cells - 8 hour (AID 1224873); conditions: RealTime-Glo luminescence; series mostly up to 76.8 µM; also: nearly all actives have a fitted effect of over 55% in size
Method in brief: as §4

[13] = qHTS RealTime-Glo MT Cell Viability Assay in HEK293 cells - 40 hour (AID 1224874); conditions: RealTime-Glo luminescence; max response: active compounds read low; also: nearly all actives have a fitted effect of over 50% in size; also: potency is read from the fitted curve at half-maximal effect
Method in brief: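 Kinetic, non-lysing viability readout. Seed HEK293 (600/well) with reagent, incubate 5 h at 37 C/5% CO2, pin 23 nL compound in DMSO, incubate at 37 C, read luminescence at 0, 8, 16, 24, 32, 40 h.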

[14] = A CellTox Green Cytotoxicity Assay to monitor cytotoxicity in HEK293 cells - 24 hour (AID 1224875); conditions: CellTox Green fluorescence; series mostly up to 76.8 µM; also: nearly all actives have a fitted effect of over 45% in size
Method in brief: as §3

[15] = A CellTox Green Cytotoxicity Assay to monitor cytotoxicity in HepG2 cells - 16 hour (AID 1224876); conditions: CellTox Green fluorescence; series mostly up to 76.8 µM; also: nearly all actives have a fitted effect of over 45% in size
Method in brief: (§5)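 Cytotoxicity was tracked as dead-cell DNA fluorescence in HepG2 cells treated with test compounds at 37 C; each time-point value comes from one kinetic series spanning 0, 8, 16, 24, 32 and 40 h.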

[16] = qHTS RealTime-Glo MT Cell Viability Assay in HepG2 cells - 32 hour (AID 1224877); conditions: RealTime-Glo luminescence; series mostly up to 76.8 µM; also: nearly all actives have a fitted effect of over 55% in size
Method in brief: as §1

[17] = A CellTox Green Cytotoxicity Assay to monitor cytotoxicity in HepG2 cells - 24 hour (AID 1224878); conditions: CellTox Green fluorescence; series mostly up to 76.8 µM; also: nearly all actives have a fitted effect of over 45% in size
Method in brief: as §5

[18] = A CellTox Green Cytotoxicity Assay to monitor cytotoxicity in HepG2 cells - 40 hour (AID 1224879); conditions: CellTox Green fluorescence; series mostly up to 76.8 µM; also: nearly all actives have a fitted effect of over 40% in size
Method in brief: as §5

[19] = qHTS assay to identify small molecule agonists of H2AX - cell viability counter screen (AID 1224847; calls by dose curve; also: top concentration of the series differs between compounds; nearly all actives have a fitted effect of over 30% in size); conditions: CHO-K1 viability, CellTiter-Glo luminescence, 3 h; series mostly up to 154 µM
Method in brief: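 Wild-type CHO-K1 cells (10% FBS medium) were plated overnight at 37C, exposed to compounds at 15 concentrations for 3 hr at 37C (0.76% DMSO final), and viability was read as CellTiter-Glo luminescence after 30 min at room temperature.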

[20] = qHTS assay to identify small molecule agonists of H2AX (AID 1224845; active = well fitted activation curve with a large enough effect in the signal ratio in the repeat runs, not every such curve was filed as active; the % refers to the signal ratio); conditions: CHO-K1 phospho-H2AX Ser139 HTRF, 3 h; series mostly up to 154 µM
Method in brief: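 Phospho-H2AX Ser139 measured by HTRF (ex 320 nm; em 665 and 620 nm) after 24 hr antibody incubation. Compounds, 15 concentrations, 0.76% DMSO, were applied to CHO-K1 cells for 3hr at 37C before lysis.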
% is scaled to controls: 0 for no effect and ±100 for the full control effect.

Sequence of Thyrotropin receptor (Homo sapiens) (P16473 whole entry, looked up): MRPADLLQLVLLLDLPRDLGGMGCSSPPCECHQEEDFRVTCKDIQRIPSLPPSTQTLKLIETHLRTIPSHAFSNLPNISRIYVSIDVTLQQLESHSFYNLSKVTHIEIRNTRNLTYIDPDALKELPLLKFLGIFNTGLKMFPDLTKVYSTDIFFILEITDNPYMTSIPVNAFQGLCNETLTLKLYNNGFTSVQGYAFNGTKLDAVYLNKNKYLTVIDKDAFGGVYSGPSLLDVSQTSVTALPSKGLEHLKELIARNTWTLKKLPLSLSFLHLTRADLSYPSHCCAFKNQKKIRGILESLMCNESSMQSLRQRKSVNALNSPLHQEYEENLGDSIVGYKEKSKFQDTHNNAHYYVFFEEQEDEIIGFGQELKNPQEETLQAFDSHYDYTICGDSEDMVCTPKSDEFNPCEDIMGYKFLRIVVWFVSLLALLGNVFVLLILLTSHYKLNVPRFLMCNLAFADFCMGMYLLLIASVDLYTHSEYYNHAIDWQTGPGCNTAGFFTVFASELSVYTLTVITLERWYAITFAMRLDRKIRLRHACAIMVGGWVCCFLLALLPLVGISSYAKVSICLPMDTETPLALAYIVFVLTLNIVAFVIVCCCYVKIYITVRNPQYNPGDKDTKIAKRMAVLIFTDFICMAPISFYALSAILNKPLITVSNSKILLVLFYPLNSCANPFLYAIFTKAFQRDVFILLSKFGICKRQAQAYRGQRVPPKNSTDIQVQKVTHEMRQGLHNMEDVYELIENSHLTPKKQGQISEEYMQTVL

Nc1ccc(Cl)cc1[N+](=O)[O-]
inactive: Potency [1] | Potency [2] | outcome [3] | Potency [4] | activity change, positive = activation [5] -0.746% | Potency [6] | Potency [7] | Potency [8] | Potency [9] | Potency [10] | Potency [11] | Potency [12] | max response [13] 2.66% | Potency [14] | Potency [15] | Potency [16] | Potency [17] | Potency [18]

Cc1nccn1-c1ccc(Sc2cccc(C3(C(N)=O)CCOCC3)c2)cc1
active: Potency [4] 1.37 µM | Potency [7] 1.38 µM | Potency [11] 1.38 µM | Potency [13] 1.23 µM
inactive: Potency [1] | Potency [2] | outcome [3] | activity change, positive = activation [5] -58% | Potency [8] | Potency [9] | Potency [10] | Potency [14] | Potency [15] | Potency [17]

COc1cc2[nH]c(=O)[nH]c(=O)c2cc1OC
inactive: Potency [1] | Potency [2] | outcome [3] | Potency [19] | Potency [4] | activity change, positive = activation [5] 2.16% [at 42.5 µM] | Potency [6] | Potency [7] | Potency [8] | Potency [9] | Potency [10] | Potency [11] | Potency [12] | max response [13] 1.95% | Potency [14] | Potency [15] | Potency [16] | Potency [17] | Potency [18]

O=S1OCCO1
inactive: Potency [1] | Potency [2] | outcome [3] | Potency [19] | Potency [4] | activity change, positive = activation [5] 6.2% | Potency [6] | Potency [7] | Potency [9] | Potency [10] | Potency [11] | Potency [12] | max response [13] 21% | Potency [14] | Potency [15] | Potency [16] | Potency [17] | Potency [18]

Oc1cc(O)c(Cl)cc1Cl
inactive: Potency [1] | Potency [2] | outcome [3] | Potency [19] | Potency [4] | activity change, positive = activation [5] -14.1% | Potency [6] | Potency [7] | Potency [8] | Potency [9] | Potency [10] | Potency [11] | max response [13] 17.2% | Potency [14] | Potency [15] | Potency [16] | Potency [17] | Potency [18]

ON(Cc1ccccc1)Cc1ccccc1
inactive: Potency [1] | Potency [2] | outcome [3] | Potency [19] | Potency [6] | Potency [7] | Potency [8] | Potency [9] | Potency [10] | Potency [11] | Potency [12] | max response [13] 4.01% | Potency [14] | Potency [15] | Potency [16] | Potency [17] | Potency [18]

Nc1nccs1
inactive: Potency [2] | Potency [20] | outcome [3] | Potency [19] | Potency [6] | Potency [7] | Potency [8] | Potency [9] | Potency [11] | max response [13] -15.6% | Potency [15] | Potency [16] | Potency [17] | Potency [18]
